# Assay results taken from PubChem BioAssay (NCATS).
# Results filed as inconclusive are left out. Values without a mark were called inactive. Active and inactive are the calls of the source. Calls follow the shape of the dose curve; as a rule, active = well fitted cell-killing curve with a large enough effect; inconclusive = small, poorly fitted or top-dose-only effect, or effect the other way; inactive = no such curve, though single readings can be large or run the other way.
# Tests used:
# [1] = Quantitative High-Throughput drug screen in 47 multiple myeloma cell lines against the NCATS MIPE library collection: OCIMY1_PLB cell viability assay (AID 1918979); also: nearly all actives have a fitted effect of over 35% in size
# In short: (§1)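 500 cells/well per myeloma line exposed to pinned MIPE 4.0 compounds for 48 h at 37 °C, 5% CO2. Viability read as ATP by CellTiter-Glo luminescence, normalised to DMSO-only (100%) and media-only (0%) wells.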
# [2] = Quantitative High-Throughput drug screen in 47 multiple myeloma cell lines against the NCATS MIPE library collection: MM1S_ATCC cell viability assay (AID 1918980); also: nearly all actives have a fitted effect of over 45% in size
# In short: as §1
# [3] = Quantitative High-Throughput drug screen in 47 multiple myeloma cell lines against the NCATS MIPE library collection: LP1_DSMZ cell viability assay (AID 1918982); also: nearly all actives have a fitted effect of over 35% in size
# In short: as §1
# [4] = Quantitative High-Throughput drug screen in 47 multiple myeloma cell lines against the NCATS MIPE library collection: KMS28PE_JCRB cell viability assay (AID 1918983); also: nearly all actives have a fitted effect of over 35% in size
# In short: as §1
# [5] = Quantitative High-Throughput drug screen in 47 multiple myeloma cell lines against the NCATS MIPE library collection: L363_DSMZ cell viability assay (AID 1918984); also: nearly all actives have a fitted effect of over 40% in size
# In short: as §1
# [6] = Quantitative High-Throughput drug screen in 47 multiple myeloma cell lines against the NCATS MIPE library collection: KMS34_JCRB cell viability assay (AID 1918985); also: nearly all actives have a fitted effect of over 40% in size
# In short: as §1
# [7] = Quantitative High-Throughput drug screen in 47 multiple myeloma cell lines against the NCATS MIPE library collection: OCIMY7_PLB cell viability assay (AID 1918987); details: OCI-MY7 myeloma viability, CellTiter-Glo ATP, 48 h; viability (% of DMSO): at 45.8 µM (top of the series); also: nearly all actives have a fitted effect of over 65% in size
# In short: as §1
# [8] = Quantitative High-Throughput drug screen in 47 multiple myeloma cell lines against the NCATS MIPE library collection: OCIMY5_PLB cell viability assay (AID 1918988); also: nearly all actives have a fitted effect of over 65% in size
# In short: as §1
# [9] = Quantitative High-Throughput drug screen in 47 multiple myeloma cell lines against the NCATS MIPE library collection: OPM1_PLB cell viability assay (AID 1918989); also: nearly all actives have a fitted effect of over 40% in size
# In short: as §1
# [10] = Quantitative High-Throughput drug screen in 47 multiple myeloma cell lines against the NCATS MIPE library collection: XG6_PLB cell viability assay (AID 1919865); also: nearly all actives have a fitted effect of over 40% in size
# In short: as §1
# [11] = Quantitative High-Throughput drug screen in 47 multiple myeloma cell lines against the NCATS MIPE library collection: XG1_PLB cell viability assay (AID 1919866); also: nearly all actives have a fitted effect of over 35% in size
# In short: as §1
# [12] = Quantitative High-Throughput drug screen in 47 multiple myeloma cell lines against the NCATS MIPE library collection: UTMC2_PLB cell viability assay (AID 1919868); details: CellTiter-Glo ATP luminescence, 48 h; viability (% of DMSO control): at 45.8 µM (top of the series); also: nearly all actives have a fitted effect of over 55% in size
# In short: as §1
# [13] = Quantitative High-Throughput drug screen in 47 multiple myeloma cell lines against the NCATS MIPE library collection: PE2_PLB cell viability assay (AID 1919869); also: nearly all actives have a fitted effect of over 35% in size
# In short: as §1
# [14] = Quantitative High-Throughput drug screen in 47 multiple myeloma cell lines against the NCATS MIPE library collection: PCM6_Riken cell viability assay (AID 1919870); also: nearly all actives have a fitted effect of over 30% in size
# In short: as §1
# [15] = Quantitative High-Throughput drug screen in 47 multiple myeloma cell lines against the NCATS MIPE library collection: OPM2_DSMZ cell viability assay (AID 1919872); also: nearly all actives have a fitted effect of over 30% in size
# In short: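 Luminescent ATP measurement with CellTiter-Glo gives viability, scaled between DMSO-only wells (100%) and media-only wells (0%). Cells, 500 per well, faced library compounds for 48 hours at 37C.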
# [16] = Quantitative High-Throughput drug screen in 47 multiple myeloma cell lines against the NCATS MIPE library collection: MM1R_ATCC cell viability assay (AID 1918981); also: nearly all actives have a fitted effect of over 35% in size
# In short: as §1
# [17] = Quantitative High-Throughput drug screen in 47 multiple myeloma cell lines against the NCATS MIPE library collection: SKMM1_PLB cell viability assay (AID 1919863); details: SKMM1 myeloma viability, CellTiter-Glo ATP, 48 h; viability: active compounds read low; also: nearly all actives have a fitted effect of over 35% in size
# In short: as §1
# [18] = Quantitative High-Throughput drug screen in 47 multiple myeloma cell lines against the NCATS MIPE library collection: U266_ATCC cell viability assay (AID 1919864); also: nearly all actives have a fitted effect of over 35% in size
# In short: as §1
# [19] = Quantitative High-Throughput drug screen in 47 multiple myeloma cell lines against the NCATS MIPE library collection: RPMI8226_ATCC cell viability assay (AID 1919871); also: nearly all actives have a fitted effect of over 30% in size
# In short: as §1
# [20] = Quantitative High-Throughput drug screen in 47 multiple myeloma cell lines against the NCATS MIPE library collection: VP6_DJ cell viability assay (AID 1919867); also: nearly all actives have a fitted effect of over 40% in size
# In short: as §1
# Potency is read from the fitted curve at half-maximal effect.
smiles,measurement,setting,value
C[C@H]1COc2c(N3CCN(C)CC3)c(F)cc3c(=O)c(C(=O)O)cn1c23,Potency,[1],inactive
same,Potency,[2],inactive
same,Potency,[3],inactive
same,Potency,[4],inactive
same,Potency,[5],inactive
same,Potency,[6],inactive
same,Potency,[7],inactive
same,Potency,[8],inactive
same,Potency,[9],inactive
same,Potency,[10],inactive
same,Potency,[11],inactive
same,Potency,[12],inactive
same,Potency,[13],inactive
same,Potency,[14],inactive
same,Potency,[15],inactive
CN[C@H]1[C@@H](O)[C@@H]2O[C@@H]3O[C@H](C)CC(=O)[C@]3(O)O[C@@H]2[C@@H](NC)[C@H]1O,Potency,[1],8330 nM (active)
same,Potency,[16],1180 nM (active)
same,Potency,[3],5900 nM (active)
same,Potency,[4],10500 nM (active)
same,Potency,[5],743 nM (active)
same,Potency,[6],1180 nM (active)
same,Potency,[7],8330 nM (active)
same,Potency,[8],1180 nM (active)
same,Potency,[9],8330 nM (active)
same,Potency,[17],10500 nM (active)
same,Potency,[18],662 nM (active)
same,Potency,[10],296 nM (active)
same,Potency,[11],93.5 nM (active)
same,Potency,[12],6620 nM (active)
same,Potency,[13],3320 nM (active)
same,Potency,[14],1480 nM (active)
same,Potency,[19],9350 nM (active)
C=C(C)[C@@H]1CC[C@]2(C(=O)O)CC[C@]3(C)[C@H](CC[C@@H]4[C@@]5(C)CC[C@H](O)C(C)(C)[C@@H]5CC[C@]43C)[C@@H]12,Potency,[1],inactive
same,Potency,[2],inactive
same,Potency,[3],inactive
same,Potency,[4],3720 nM (active)
same,Potency,[5],inactive
same,Potency,[6],inactive
same,Potency,[8],5900 nM (active)
same,Potency,[9],inactive
same,Potency,[17],935 nM (active)
same,Potency,[18],inactive
same,Potency,[10],2960 nM (active)
same,Potency,[11],inactive
same,Potency,[20],7430 nM (active)
same,Potency,[13],inactive
same,Potency,[19],5260 nM (active)
same,Potency,[15],inactive
CC(C(C)N1CC(=O)NC(=O)C1)N1CC(=O)NC(=O)C1 (stereo not given),Potency,[1],inactive
same,Potency,[2],inactive
same,Potency,[4],inactive
same,Potency,[8],469 nM (active)
same,Potency,[9],inactive
same,viability,[17],134%
same,Potency,[18],inactive
same,Potency,[10],inactive
same,Potency,[11],inactive
same,Potency,[20],inactive
same,Potency,[12],526 nM (active)
same,Potency,[13],inactive
same,Potency,[14],inactive
same,Potency,[19],inactive
same,Potency,[15],inactive
CS[C@H]1SC[C@@H]2C(=O)N(C)[C@H](C(C)C)C(=O)OC[C@H](NC(=O)c3cnc4ccccc4n3)C(=O)N[C@H](C)C(=O)N(C)[C@@H]1C(=O)N(C)[C@H](C(C)C)C(=O)OC[C@H](NC(=O)c1cnc3ccccc3n1)C(=O)N[C@H](C)C(=O)N2C,Potency,[1],20.9 nM (active)
same,Potency,[2],3 nM (active)
same,Potency,[3],6.6 nM (active)
same,Potency,[4],3 nM (active)
same,Potency,[6],4.7 nM (active)
same,Potency,[7],41.8 nM (active)
same,Potency,[8],2.1 nM (active)
same,Potency,[17],9.3 nM (active)
same,Potency,[18],6.6 nM (active)
same,Potency,[10],1 nM (active)
same,Potency,[11],7.4 nM (active)
same,Potency,[20],1 nM (active)
same,Potency,[12],1 nM (active)
same,Potency,[13],1 nM (active)
same,Potency,[14],1 nM (active)
same,Potency,[19],10.5 nM (active)
same,Potency,[15],8.3 nM (active)
CN1[C@H]2CC(OC(=O)[C@@H](CO)c3ccccc3)C[C@H]1[C@H]1O[C@H]12 (stereo not given in full),Potency,[1],inactive
same,Potency,[2],inactive
same,Potency,[3],inactive
same,Potency,[4],inactive
same,Potency,[5],inactive
same,Potency,[6],inactive
same,Potency,[7],inactive
same,Potency,[8],inactive
same,Potency,[9],inactive
same,Potency,[10],inactive
same,Potency,[11],inactive
same,Potency,[13],inactive
same,Potency,[14],inactive
same,Potency,[19],inactive
same,Potency,[15],inactive
O=C(C=Cc1ccc(CN(CCO)CCc2c[nH]c3ccccc23)cc1)NO,Potency,[1],296 nM (active)
same,Potency,[2],105 nM (active)
same,Potency,[3],148 nM (active)
same,Potency,[4],132 nM (active)
same,Potency,[5],59 nM (active)
same,Potency,[6],105 nM (active)
same,Potency,[7],83.3 nM (active)
same,Potency,[8],66.2 nM (active)
same,Potency,[9],66.2 nM (active)
same,Potency,[18],264 nM (active)
same,Potency,[10],235 nM (active)
same,Potency,[11],166 nM (active)
same,Potency,[20],59 nM (active)
same,Potency,[13],166 nM (active)
same,Potency,[14],132 nM (active)
same,Potency,[19],235 nM (active)
c1cncc(CN2CCC(n3ncc4c(N5CCOCC5)nc(-c5ccc6[nH]ccc6c5)nc43)CC2)c1,Potency,[1],16600 nM (active)
same,Potency,[2],5900 nM (active)
same,Potency,[3],5900 nM (active)
same,Potency,[4],6620 nM (active)
same,Potency,[6],5900 nM (active)
same,Potency,[7],9350 nM (active)
same,Potency,[8],13200 nM (active)
same,Potency,[17],23500 nM (active)
same,Potency,[18],5260 nM (active)
same,Potency,[10],1660 nM (active)
same,Potency,[11],935 nM (active)
same,Potency,[20],3320 nM (active)
same,Potency,[13],1480 nM (active)
same,Potency,[14],11800 nM (active)
same,Potency,[19],6620 nM (active)
same,Potency,[15],14800 nM (active)
NC1=N[C@H]2[C@H](CS[C@H]2CCCCC(=O)O)N1,Potency,[1],inactive
same,Potency,[2],inactive
same,Potency,[3],inactive
same,Potency,[5],inactive
same,Potency,[6],inactive
same,Potency,[8],inactive
same,Potency,[18],inactive
same,Potency,[10],inactive
same,Potency,[11],inactive
same,Potency,[20],inactive
same,Potency,[12],inactive
same,Potency,[14],inactive
same,Potency,[15],inactive
